This is part of a sample that, as a whole, favours compounds with a hit. Of some 79,000 tested, about 15% had one in any assay. A number with no mark means an inactive call. The source made the active and inactive calls. No stated cut-off is given here; in the data, active means growth inhibition above about 70%; inactive means the rest.
Assay: NCI Yeast Anticancer Drug Screen. Data for the mgt1 strain (AID 153)
Conditions: S. cerevisiae mgt1 mutant growth inhibition, stronger effect = higher value
Method: Growth inhibition of yeast strains with defined genetic alterations is measured as a screen for potential anti-cancer activity. Selected strains with alterations in DNA damage repair or cell cycle control were exposed to compounds and growth inhibition was measured relative to vehicle treated controls. The strain used in this assay is mgt1

| Compound | growth inhibition (at 1.2 µM) | growth inhibition (at 3.7 µM) | growth inhibition (at 11.0 µM) | growth inhibition (at 33.0 µM) | growth inhibition (at 100.0 µM) |
| --- | --- | --- | --- | --- | --- |
| COc1ccc2nc3cccc([N+](=O)[O-])c3c(NCCN(CCO)CCO)c2c1 | -3% | 2% | 29% | 71% (active) | 75% (active) |
| O=C(c1cc(Br)ccc1O)c1cc(Br)ccc1O | 38% | 95% (active) | 99% (active) | 100% (active) | 100% (active) |
| CC1C(NNc2ccccc2)Oc2cc3c(cc2C1c1ccccc1O)OCO3 (stereo not given) | -4% | 63% | 99% (active) | 93% (active) | 94% (active) |
| O=C(O)c1ccccc1NC(=S)c1ccccc1 | 5% | 0% | -3% | 18% | 81% (active) |
| CSC(=S)Nc1cc(C)ccn1 | -34% | -27% | 37% | 23% | 76% (active) |
| CCC(C(=O)O)C1=C(c2ccccc2)CCc2ccccc21 (stereo not given) | 7% | 12% | 90% (active) | 99% (active) | 80% (active) |
| Cc1cc(N=Nc2ccc(S(=O)(=O)[O-])cc2)cc(C(=O)[O-])c1[O-].NC1CCCCC1N.[Na+].[Pt+4] | 34% | 66% | 99% (active) | 99% (active) | 98% (active) |
| CC/C(=C(\c1ccccc1)c1ccc(OCCN(C)C)cc1)c1ccccc1 | 7% | 8% | 94% (active) | 98% (active) | 97% (active) |
